# Results: paper PMC7862700, “An all-to-all approach to the identification of sequence-specific readers for epigenetic DNA modifications on cytosine”
# How the values were obtained:
# Assay in all cases: DAPPL (digital affinity profiling via proximity ligation, sequencing); 10 mM Tris-HCl pH 7.5, 50 mM NaCl, 1 mM DTT, 4% glycerol, room temperature, 30 min; GST-TFs on glutathione beads, 16-mer random dsDNA library, 0.1% formaldehyde crosslink after washing; high values mean tight binding
# FLI1 = biological target: T1, FLI1 (Homo sapiens, UniProt Q01543 1-452); conditions: protein: recombinant; tags: N-terminal GST; dsDNA, one strand shown
# T1 sequence: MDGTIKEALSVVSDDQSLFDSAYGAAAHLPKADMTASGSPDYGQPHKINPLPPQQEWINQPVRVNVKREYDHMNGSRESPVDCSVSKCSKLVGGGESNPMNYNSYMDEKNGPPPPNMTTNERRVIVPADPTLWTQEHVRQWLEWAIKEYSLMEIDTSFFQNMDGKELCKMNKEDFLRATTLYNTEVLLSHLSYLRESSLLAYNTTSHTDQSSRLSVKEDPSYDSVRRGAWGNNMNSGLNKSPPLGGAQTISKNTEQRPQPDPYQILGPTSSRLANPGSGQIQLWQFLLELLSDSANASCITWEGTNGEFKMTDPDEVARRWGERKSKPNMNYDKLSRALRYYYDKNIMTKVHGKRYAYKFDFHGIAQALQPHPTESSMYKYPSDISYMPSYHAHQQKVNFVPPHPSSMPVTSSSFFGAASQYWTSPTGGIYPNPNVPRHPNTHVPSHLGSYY
# Outline: (§1)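 Pools of DNA-barcoded human transcription factors, expressed in yeast as GST fusions on glutathione beads and combined with a tag-only sample, were incubated with 200 nmole of a 16-mer random double-stranded DNA library. Incubation took 30 min at room temperature in Tris/NaCl/DTT/glycerol buffer and was followed by washing, 0.1% formaldehyde crosslinking, proximity ligation (BsaI/T4 ligase, 1 h, 37 °C), PCR amplification and sequencing on an Illumina NextSeq500. Binding signal is the ratio of a hexamer's read frequency for a factor to its frequency for the tag-only sample.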
# ELK1 = biological target: T2, ELK1 (Homo sapiens, UniProt P19419 1-428); conditions: protein: recombinant; tags: N-terminal GST; dsDNA, one strand shown
# T2 sequence: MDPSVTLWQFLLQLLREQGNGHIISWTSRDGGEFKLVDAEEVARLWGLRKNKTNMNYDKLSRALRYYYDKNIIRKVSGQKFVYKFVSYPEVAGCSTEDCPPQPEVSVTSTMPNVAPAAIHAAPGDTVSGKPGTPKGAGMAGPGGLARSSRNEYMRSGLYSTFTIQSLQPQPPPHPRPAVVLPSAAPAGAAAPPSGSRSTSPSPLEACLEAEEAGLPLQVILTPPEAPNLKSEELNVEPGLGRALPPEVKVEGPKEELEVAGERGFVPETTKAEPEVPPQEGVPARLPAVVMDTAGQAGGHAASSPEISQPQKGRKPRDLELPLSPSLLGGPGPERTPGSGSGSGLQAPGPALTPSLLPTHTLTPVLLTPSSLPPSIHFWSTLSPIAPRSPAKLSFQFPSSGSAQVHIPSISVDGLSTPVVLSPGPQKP
# Outline: as §1
# GABPA = biological target: T3, GABPA (Homo sapiens, UniProt Q06546 1-454); conditions: protein: recombinant; tags: N-terminal GST; dsDNA, one strand shown
# T3 sequence: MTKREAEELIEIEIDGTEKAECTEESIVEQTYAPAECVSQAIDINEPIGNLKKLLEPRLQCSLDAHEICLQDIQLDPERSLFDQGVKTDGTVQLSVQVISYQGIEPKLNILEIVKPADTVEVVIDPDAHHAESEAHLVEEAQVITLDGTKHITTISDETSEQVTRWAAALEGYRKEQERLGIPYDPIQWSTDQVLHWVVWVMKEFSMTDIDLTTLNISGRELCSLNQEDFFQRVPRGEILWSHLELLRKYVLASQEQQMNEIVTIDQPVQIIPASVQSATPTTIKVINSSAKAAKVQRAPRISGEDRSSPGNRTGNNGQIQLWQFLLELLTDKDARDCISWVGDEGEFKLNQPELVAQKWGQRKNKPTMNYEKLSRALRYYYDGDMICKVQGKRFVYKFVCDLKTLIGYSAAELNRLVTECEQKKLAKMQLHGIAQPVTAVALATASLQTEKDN
# Outline: as §1
# ERG = biological target: T4, ERG (Homo sapiens, UniProt P11308 1-479); conditions: protein: recombinant; tags: N-terminal GST; dsDNA, one strand shown
# T4 sequence: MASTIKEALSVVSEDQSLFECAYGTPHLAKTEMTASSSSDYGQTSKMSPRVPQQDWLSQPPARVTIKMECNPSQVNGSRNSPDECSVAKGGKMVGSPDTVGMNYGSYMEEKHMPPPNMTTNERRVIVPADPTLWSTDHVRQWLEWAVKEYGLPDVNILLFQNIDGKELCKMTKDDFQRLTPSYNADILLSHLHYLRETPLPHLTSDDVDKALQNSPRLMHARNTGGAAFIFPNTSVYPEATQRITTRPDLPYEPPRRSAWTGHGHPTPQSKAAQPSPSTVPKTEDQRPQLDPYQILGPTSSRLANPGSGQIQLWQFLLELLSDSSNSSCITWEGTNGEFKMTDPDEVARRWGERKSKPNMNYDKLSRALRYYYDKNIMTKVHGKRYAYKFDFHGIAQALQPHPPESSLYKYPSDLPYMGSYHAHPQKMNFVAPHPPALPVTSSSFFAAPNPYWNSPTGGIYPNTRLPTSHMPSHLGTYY
# Outline: as §1
# ELF1 = ELF1 (Homo sapiens, UniProt P32519 1-619); conditions: protein: recombinant; tags: N-terminal GST; dsDNA, one strand shown
# Outline: as §1
# EHF = biological target: T5, EHF (Homo sapiens, UniProt Q9NZC4 1-300); conditions: protein: recombinant; tags: N-terminal GST; dsDNA, one strand shown
# T5 sequence: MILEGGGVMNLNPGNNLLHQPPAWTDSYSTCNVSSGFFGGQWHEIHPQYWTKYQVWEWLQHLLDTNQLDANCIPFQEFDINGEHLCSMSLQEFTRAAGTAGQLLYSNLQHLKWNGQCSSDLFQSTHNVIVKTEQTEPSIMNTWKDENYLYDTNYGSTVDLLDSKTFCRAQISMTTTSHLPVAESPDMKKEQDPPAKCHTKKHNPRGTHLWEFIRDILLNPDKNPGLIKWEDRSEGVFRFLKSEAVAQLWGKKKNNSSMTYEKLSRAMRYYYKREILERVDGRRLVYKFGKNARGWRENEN
# Outline: as §1
# SPI1 = SPI1 (Homo sapiens, UniProt P17947 1-270); conditions: protein: recombinant; tags: N-terminal GST; dsDNA, one strand shown
# Outline: as §1
# SPIB = SPIB (Homo sapiens, UniProt Q01892 1-262); conditions: protein: recombinant; tags: N-terminal GST; dsDNA, one strand shown
# Outline: as §1
# ELK3 = biological target: T6, ELK3 (Homo sapiens, UniProt P41970 1-407); conditions: protein: recombinant; tags: N-terminal GST; dsDNA, one strand shown
# T6 sequence: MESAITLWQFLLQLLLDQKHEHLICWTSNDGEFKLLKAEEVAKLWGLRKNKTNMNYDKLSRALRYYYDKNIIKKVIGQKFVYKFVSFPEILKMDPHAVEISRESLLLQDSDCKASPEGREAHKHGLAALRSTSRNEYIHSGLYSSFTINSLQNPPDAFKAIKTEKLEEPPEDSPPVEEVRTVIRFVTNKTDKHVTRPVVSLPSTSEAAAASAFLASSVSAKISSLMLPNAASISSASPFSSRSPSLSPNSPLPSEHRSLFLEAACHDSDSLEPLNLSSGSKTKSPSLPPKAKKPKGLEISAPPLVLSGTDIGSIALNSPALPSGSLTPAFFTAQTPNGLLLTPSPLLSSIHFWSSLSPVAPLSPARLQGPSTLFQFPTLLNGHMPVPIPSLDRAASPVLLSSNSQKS
# Outline: as §1
# FEV = biological target: T7, FEV (Homo sapiens, UniProt Q99581 1-238); conditions: protein: recombinant; tags: N-terminal GST; dsDNA, one strand shown
# T7 sequence: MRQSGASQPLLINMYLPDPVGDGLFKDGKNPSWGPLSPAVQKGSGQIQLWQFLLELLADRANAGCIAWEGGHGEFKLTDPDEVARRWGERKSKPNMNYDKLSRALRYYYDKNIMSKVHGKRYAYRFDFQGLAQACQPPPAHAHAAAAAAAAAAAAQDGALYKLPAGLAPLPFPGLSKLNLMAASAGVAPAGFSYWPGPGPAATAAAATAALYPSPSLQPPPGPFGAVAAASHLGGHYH
# Outline: as §1
# ETV5 = ETV5 (Homo sapiens, UniProt P41161 1-510); conditions: protein: recombinant; tags: N-terminal GST; dsDNA, one strand shown
# Outline: as §1
# HSF1 = HSF1 (Homo sapiens, UniProt Q00613 1-529); conditions: protein: recombinant; tags: N-terminal GST; chain copies: 3; dsDNA, one strand shown
# Outline: as §1
# SPIC = biological target: T8, SPIC (Homo sapiens, UniProt Q8N5J4 1-248); conditions: protein: recombinant; tags: N-terminal GST; dsDNA, one strand shown
# T8 sequence: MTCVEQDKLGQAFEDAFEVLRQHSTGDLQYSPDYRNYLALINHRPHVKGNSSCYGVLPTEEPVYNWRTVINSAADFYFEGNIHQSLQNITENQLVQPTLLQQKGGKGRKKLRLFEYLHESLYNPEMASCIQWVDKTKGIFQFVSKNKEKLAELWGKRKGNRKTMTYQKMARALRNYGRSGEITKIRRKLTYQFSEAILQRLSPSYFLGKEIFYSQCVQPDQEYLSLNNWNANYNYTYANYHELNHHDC
# Outline: as §1
# ELF4 = ELF4 (Homo sapiens, UniProt Q99607 1-663); conditions: protein: recombinant; tags: N-terminal GST; dsDNA, one strand shown
# Outline: as §1
# ELK4 = biological target: T9, ELK4 (Homo sapiens, UniProt P28324-2 1-405); conditions: protein: recombinant; tags: N-terminal GST; dsDNA, one strand shown
# T9 sequence: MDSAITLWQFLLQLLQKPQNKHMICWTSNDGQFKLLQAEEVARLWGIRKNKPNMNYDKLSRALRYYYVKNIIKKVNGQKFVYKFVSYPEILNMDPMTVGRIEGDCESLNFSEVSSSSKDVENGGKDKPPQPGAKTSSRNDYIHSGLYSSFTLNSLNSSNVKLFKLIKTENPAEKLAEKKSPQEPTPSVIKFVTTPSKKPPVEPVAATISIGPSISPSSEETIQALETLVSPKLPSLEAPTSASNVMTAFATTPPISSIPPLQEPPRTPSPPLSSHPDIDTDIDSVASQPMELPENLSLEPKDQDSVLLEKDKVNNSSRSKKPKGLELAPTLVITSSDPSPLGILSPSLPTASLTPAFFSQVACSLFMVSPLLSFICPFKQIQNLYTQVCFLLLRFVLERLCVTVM
# Outline: as §1
# ETV2 = biological target: T10, ETV2 (Homo sapiens, UniProt O00321 1-342); conditions: protein: recombinant; tags: N-terminal GST; dsDNA, one strand shown
# T10 sequence: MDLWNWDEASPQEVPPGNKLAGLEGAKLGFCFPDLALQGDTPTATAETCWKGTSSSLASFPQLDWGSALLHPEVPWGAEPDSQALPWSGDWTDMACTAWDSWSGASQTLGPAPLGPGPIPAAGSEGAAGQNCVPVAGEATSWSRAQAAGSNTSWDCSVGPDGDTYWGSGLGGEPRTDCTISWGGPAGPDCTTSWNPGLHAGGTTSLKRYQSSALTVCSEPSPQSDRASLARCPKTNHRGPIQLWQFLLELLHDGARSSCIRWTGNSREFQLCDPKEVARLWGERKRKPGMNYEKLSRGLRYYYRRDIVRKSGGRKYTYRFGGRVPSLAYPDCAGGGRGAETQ
# Outline: as §1
# ELF3 = biological target: T11, ELF3 (Homo sapiens, UniProt P78545 1-371); conditions: protein: recombinant; tags: N-terminal GST; dsDNA, one strand shown
# T11 sequence: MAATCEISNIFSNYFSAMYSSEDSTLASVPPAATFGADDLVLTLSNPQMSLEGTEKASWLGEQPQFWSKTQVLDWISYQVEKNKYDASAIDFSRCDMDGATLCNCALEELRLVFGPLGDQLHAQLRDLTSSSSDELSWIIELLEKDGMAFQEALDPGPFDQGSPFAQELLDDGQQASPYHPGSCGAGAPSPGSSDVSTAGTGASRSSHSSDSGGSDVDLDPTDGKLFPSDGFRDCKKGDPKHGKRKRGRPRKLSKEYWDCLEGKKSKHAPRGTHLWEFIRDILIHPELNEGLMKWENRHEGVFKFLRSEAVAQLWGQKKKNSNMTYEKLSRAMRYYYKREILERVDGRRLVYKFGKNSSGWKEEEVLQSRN
# Outline: as §1
# CRX = CRX (Homo sapiens, UniProt O43186 1-299); conditions: protein: recombinant; tags: N-terminal GST; dsDNA, one strand shown
# Outline: as §1
# ETV1 = ETV1 (Homo sapiens, UniProt P50549 1-477); conditions: protein: recombinant; tags: N-terminal GST; dsDNA, one strand shown
# Outline: as §1
# ELF4, sequence (Q99607 whole entry): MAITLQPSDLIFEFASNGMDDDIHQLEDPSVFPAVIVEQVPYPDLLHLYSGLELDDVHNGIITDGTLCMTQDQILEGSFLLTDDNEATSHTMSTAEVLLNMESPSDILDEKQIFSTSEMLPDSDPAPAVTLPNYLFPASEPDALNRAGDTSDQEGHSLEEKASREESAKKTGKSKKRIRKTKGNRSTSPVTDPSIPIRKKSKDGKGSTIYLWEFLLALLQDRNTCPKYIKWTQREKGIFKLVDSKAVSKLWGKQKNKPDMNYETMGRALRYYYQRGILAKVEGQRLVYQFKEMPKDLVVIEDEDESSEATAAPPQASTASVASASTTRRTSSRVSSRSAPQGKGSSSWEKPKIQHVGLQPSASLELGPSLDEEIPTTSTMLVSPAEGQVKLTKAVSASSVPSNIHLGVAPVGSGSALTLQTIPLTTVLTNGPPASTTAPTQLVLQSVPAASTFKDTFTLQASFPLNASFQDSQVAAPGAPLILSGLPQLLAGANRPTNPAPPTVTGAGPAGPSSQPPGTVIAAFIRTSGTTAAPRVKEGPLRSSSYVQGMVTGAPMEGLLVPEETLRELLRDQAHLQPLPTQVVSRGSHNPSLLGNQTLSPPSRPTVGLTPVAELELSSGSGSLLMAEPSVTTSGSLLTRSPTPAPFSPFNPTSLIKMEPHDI
# ETV5, sequence (P41161 whole entry): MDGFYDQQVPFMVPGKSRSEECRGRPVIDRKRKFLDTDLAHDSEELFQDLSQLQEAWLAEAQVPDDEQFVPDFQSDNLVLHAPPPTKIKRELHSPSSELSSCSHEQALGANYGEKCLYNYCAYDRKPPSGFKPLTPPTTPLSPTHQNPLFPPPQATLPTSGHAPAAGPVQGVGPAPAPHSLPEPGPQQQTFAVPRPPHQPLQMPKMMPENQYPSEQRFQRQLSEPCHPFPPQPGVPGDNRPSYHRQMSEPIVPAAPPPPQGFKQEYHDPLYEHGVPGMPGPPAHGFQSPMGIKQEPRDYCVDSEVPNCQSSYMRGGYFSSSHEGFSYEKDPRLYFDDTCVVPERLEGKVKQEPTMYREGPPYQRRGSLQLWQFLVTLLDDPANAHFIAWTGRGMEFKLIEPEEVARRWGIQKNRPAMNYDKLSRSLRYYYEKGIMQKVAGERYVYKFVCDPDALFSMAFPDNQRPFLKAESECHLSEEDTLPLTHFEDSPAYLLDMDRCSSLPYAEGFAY
# HSF1, sequence (Q00613 whole entry): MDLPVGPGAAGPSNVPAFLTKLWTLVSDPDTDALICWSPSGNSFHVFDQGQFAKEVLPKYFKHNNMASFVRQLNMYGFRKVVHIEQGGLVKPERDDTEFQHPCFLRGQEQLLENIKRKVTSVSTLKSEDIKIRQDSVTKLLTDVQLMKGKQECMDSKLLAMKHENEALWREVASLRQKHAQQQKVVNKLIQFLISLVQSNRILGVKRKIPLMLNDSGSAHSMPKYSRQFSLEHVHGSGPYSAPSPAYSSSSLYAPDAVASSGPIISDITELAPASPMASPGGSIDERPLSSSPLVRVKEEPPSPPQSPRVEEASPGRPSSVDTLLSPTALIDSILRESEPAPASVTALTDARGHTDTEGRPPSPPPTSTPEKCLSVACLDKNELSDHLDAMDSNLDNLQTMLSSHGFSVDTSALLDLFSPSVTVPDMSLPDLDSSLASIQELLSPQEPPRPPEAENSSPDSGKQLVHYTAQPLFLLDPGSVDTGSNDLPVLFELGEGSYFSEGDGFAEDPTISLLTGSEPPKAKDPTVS
# CRX, sequence (O43186 whole entry): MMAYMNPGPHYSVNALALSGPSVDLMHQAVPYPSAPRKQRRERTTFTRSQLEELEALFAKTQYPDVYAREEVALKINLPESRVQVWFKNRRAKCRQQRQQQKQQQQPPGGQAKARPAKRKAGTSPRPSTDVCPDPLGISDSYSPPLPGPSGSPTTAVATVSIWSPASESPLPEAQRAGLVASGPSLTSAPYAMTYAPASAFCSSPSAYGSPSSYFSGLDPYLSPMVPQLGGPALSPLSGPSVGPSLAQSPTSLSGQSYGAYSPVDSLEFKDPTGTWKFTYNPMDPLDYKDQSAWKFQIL
# ELF1, sequence (P32519 whole entry): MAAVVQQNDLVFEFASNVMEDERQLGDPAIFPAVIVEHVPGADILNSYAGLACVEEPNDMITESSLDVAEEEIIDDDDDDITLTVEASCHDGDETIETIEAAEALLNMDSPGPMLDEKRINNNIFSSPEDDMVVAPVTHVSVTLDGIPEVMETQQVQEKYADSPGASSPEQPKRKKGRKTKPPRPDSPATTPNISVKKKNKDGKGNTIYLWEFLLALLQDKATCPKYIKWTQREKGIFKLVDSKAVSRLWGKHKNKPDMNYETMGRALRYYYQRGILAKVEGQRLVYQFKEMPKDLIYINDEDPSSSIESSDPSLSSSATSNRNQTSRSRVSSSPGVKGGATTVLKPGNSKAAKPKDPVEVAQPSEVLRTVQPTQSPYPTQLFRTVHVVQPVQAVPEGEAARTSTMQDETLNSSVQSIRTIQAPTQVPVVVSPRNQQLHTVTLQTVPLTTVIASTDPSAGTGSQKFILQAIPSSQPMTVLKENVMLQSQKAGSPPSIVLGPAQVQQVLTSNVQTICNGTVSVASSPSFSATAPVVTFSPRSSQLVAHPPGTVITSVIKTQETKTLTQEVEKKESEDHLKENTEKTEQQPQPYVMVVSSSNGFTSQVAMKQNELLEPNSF
# SPIB, sequence (Q01892 whole entry): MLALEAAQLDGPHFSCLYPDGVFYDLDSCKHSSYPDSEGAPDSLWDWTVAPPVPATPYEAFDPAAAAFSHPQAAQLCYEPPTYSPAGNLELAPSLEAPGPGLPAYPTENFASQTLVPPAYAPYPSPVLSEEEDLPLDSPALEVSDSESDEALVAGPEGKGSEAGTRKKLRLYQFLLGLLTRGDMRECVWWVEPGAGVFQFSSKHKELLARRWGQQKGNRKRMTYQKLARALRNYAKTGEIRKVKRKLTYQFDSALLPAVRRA
# ETV1, sequence (P50549 whole entry): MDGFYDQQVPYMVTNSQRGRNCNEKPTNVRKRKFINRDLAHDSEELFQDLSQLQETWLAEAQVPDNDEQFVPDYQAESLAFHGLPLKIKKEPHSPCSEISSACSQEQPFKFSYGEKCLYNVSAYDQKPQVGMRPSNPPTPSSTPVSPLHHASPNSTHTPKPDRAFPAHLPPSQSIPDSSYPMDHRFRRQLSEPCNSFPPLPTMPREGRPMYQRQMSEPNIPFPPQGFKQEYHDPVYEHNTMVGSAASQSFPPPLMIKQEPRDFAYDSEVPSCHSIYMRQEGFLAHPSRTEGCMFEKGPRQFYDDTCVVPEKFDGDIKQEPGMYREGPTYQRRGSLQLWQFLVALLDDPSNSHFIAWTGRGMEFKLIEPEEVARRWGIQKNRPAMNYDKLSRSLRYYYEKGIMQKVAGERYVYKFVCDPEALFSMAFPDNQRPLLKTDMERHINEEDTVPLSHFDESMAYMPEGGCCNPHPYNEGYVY
sequence,measurement,setting,value
ATTGCA,binding signal,FLI1,"1.17 fold enrichment (6-mer frequency, TF over GST control)"
same,binding signal,ELK1,"1.31 fold enrichment (6-mer frequency, TF over GST control)"
same,binding signal,GABPA,"1.19 fold enrichment (6-mer frequency, TF over GST control)"
same,binding signal,ERG,"1.21 fold enrichment (6-mer frequency, TF over GST control)"
same,binding signal,ELF1,"1.17 fold enrichment (6-mer frequency, TF over GST control)"
same,binding signal,EHF,"1.14 fold enrichment (6-mer frequency, TF over GST control)"
same,binding signal,SPI1,"1.19 fold enrichment (6-mer frequency, TF over GST control)"
same,binding signal,SPIB,"1.17 fold enrichment (6-mer frequency, TF over GST control)"
same,binding signal,ELK3,"1.24 fold enrichment (6-mer frequency, TF over GST control)"
same,binding signal,FEV,"1.15 fold enrichment (6-mer frequency, TF over GST control)"
same,binding signal,ETV5,"1.17 fold enrichment (6-mer frequency, TF over GST control)"
same,binding signal,HSF1,"1.06 fold enrichment (6-mer frequency, TF over GST control)"
same,binding signal,SPIC,"1.1 fold enrichment (6-mer frequency, TF over GST control)"
same,binding signal,ELF4,"1.19 fold enrichment (6-mer frequency, TF over GST control)"
same,binding signal,ELK4,"1.28 fold enrichment (6-mer frequency, TF over GST control)"
same,binding signal,ETV2,"1.31 fold enrichment (6-mer frequency, TF over GST control)"
same,binding signal,ELF3,"1.13 fold enrichment (6-mer frequency, TF over GST control)"
same,binding signal,CRX,"1.11 fold enrichment (6-mer frequency, TF over GST control)"
same,binding signal,ETV1,"1.17 fold enrichment (6-mer frequency, TF over GST control)"
